Compounds with a hit are over-represented: about 1.8% of the library has one in this group of screens.
ABCB6 inh 2: blocks the human ABCB6 transporter | K562-ABCB6 porphyrin accumulation, flow cytometry, 1 h; hits give low values | fluorescence ratio to DMSO, % at 10 µM | 360,000 tested, 0.19% active | AID 602162;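 active means fluorescence ratio to DMSO below 75%, the collection mean minus 3 SD; inconclusive means too few cells collected in the well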;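 further: signal is porphyrin accumulated inside mitochondria; 100% equals median channel fluorescence of DMSO control wells; lower ratio means ABCB6 inhibition with less porphyrin fluorescence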
Target sequence (Q9NP58 whole entry, looked up): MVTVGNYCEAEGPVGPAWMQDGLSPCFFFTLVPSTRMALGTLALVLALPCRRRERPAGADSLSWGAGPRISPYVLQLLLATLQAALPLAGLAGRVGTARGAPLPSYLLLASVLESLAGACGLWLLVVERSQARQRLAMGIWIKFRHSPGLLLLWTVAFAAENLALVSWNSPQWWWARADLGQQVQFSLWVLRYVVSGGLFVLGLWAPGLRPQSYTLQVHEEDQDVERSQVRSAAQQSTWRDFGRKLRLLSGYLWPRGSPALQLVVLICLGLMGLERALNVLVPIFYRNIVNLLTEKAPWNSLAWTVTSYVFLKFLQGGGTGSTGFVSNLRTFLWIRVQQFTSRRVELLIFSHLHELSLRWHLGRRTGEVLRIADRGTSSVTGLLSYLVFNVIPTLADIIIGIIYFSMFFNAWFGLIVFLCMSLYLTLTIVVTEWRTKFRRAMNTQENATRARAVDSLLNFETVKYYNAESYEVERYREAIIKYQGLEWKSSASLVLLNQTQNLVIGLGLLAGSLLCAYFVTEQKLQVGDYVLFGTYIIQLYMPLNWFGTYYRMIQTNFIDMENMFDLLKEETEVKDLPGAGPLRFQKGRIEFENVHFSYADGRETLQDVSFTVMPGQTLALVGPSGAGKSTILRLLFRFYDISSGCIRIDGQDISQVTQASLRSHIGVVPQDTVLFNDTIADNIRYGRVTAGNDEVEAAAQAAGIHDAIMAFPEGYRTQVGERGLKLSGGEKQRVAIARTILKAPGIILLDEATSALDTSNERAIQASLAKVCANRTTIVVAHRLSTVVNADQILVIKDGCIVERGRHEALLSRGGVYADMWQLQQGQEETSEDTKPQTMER
Myeloid diff MLP: myeloid differentiation induction | ER-HoxA9 myeloid progenitors, lysozyme-GFP differentiation, flow cytometry | calls only at 10 µM | 360,000 tested, 1% active;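 active means normalized GFP-positive differentiation at or above the plate's own cutoff, the solvent-only control mean plus 3 SD; inconclusive means no clear call, values can overlap the other calls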;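 further: cells exposed to compound for four days before flow analysis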
Granule exo inh: blocks lytic granule exocytosis | TALL-104 LAMP-1 surface exposure, flow cytometry; cells stimulated with thapsigargin and PMA | inhibition, % at 10 µM | 360,000 tested, 0.66% active | AID 651702;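 active means inhibition above about 55%, limit read from the data; inconclusive means no clear call, values can overlap the other calls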
Myeloid diff CP1: compounds promoting myeloid differentiation; shares compounds with Myeloid diff MLP; ER-HoxA9 myeloid progenitors, GFP/Mac1 double-positive flow; calls only; 2,300 tested, 2% active; AID 651706;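 active means share of green or green-and-red cells above 9 and 9% in run 1 or 4 and 3% in run 2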
GFP autofluor: flagged as fluorescent in myeloid differentiation counter-screen. 2,300 tested, 7.4% active. ER-HoxA9 myeloid progenitors, no estrogen, GFP autofluorescence flow cytometry; vehicle wells 0%, positive control 100%. shares compounds with Myeloid diff MLP. AID 651707. fluorescence response, % (concentration not given with the values);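 active means over 5% cells positive for green fluorescent reporter, or over 2% positive for both it and APC stain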;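 further: range taken on the double positive population between DMSO and positive control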
Active calls of the source: *; i = inactive; ? = inconclusive; . = no result given; + = active, no number.

SMILES	ABCB6 inh 2	Myeloid diff MLP	Granule exo inh	Myeloid diff CP1	GFP autofluor
O=C(Cc1cccc(NC(=O)C2CCN(C(=O)C3CCC3)CC2)c1)Nc1cccc(C(=O)N2CCCC2)c1	98	i	-1	i	0
CN(C)C(=O)c1cccc(-c2cccc(-c3nc(C(=O)NCc4ccccc4)cc4c3[C@@H](CCO)N(S(=O)C(C)(C)C)C4)c2)c1 (stereo partly specified)	105	i	-2	.	.
O=C(c1cccs1)N1CCN(Cc2cccc([N+](=O)[O-])c2)CC1	87	i	1	.	.
CC(C)(C)OC(=O)N1CCC(C(=O)Nc2cccc(C(=O)NCc3ccccc3)c2)CC1	102	i	-2	.	.
Cc1ccc(C)c(S(=O)(=O)N2CCN(C(=O)Cc3ccccc3)CC2)c1	96	i	31	.	.
O=C(COC(=O)c1n[nH]c(=O)c2ccccc12)Nc1ccccc1F	101	i	-9	.	.
CC[C@H](C)[C@@H](C(=O)NCCCCCCCCCCC(=O)N1CCNCC1)n1cc(CCCCCN)nn1	103	i	0	.	.
O=[N+]([O-])c1cccc(/C(=N/N=C/c2ccccc2Br)C23CN4CN(CN(C4)C2)C3)c1	95	+	0	i	0
Cc1c(N/N=C(\C#N)C(=O)c2ccccc2)c(=O)n(-c2ccccc2)n1C	100	i	1	i	6.9*
CC(C)(C)c1ccc(S(=O)(=O)N2CCC(N3CCCCC3)CC2)cc1	103	i	20	.	.
CCC1(c2ccc(Cl)cc2)NC(=O)N(CC(=O)NC2CCCC(C)C2C)C1=O (stereo unspecified)	92	i	-5	.	.
CC1=NNC(=O)C1CC(=O)N/N=C/C(Br)=C/c1ccccc1 (stereo unspecified)	101	i	17	.	.
CCCC(c1nnnn1C1CCCC1)N1CCN(C(=O)c2ccco2)CC1 (stereo unspecified)	94	i	2	.	.
CCOc1ccc(CN2CCC(C(=O)Nc3cccc(-c4ccn[nH]4)c3)CC2)cc1Cl	102	i	20	.	.
CC(C)(C)NC(=O)C(c1cccc2ccccc12)n1c(=O)c(-c2cc3ccccc3[nH]2)nc2ccccc21 (stereo unspecified)	.	i	6	.	.
COc1ccc(Nc2ncccc2C(=O)NCc2ccccc2)cc1	130	i	-3	.	.
CNc1ccc([N+](=O)[O-])cc1-c1nc2ccccc2[nH]c1=O	100	+	-1	i	0
C[C@@H]1CN([C@@H](C)CO)C(=O)c2cc(Br)cnc2O[C@H]1CN(C)C(=O)Nc1ccc2c(c1)OCO2	95	i	-7	.	.
O=C(CN1CCCCCC1)Nc1ccccc1F	94	+	0	i	0
CCc1ccccc1NC(=O)CN1CCN(C(=O)CNC(=O)c2ccc(N3CCCC3=O)cc2)CC1	93	i	3	.	.
CC(C)N1CCCC(C)(C(=O)Nc2nccc3ccccc23)C1 (stereo unspecified)	100	i	-3	.	.
COc1ccc(-c2nc(CC(=O)Nc3cccc(S(=O)(=O)NC4=NCCC4)c3)cs2)cc1	98	i	24	.	.
CCOC(=O)C1CCCN(S(=O)(=O)c2cc3[nH]c(=O)c(=O)[nH]c3cc2C)C1 (stereo unspecified)	95	i	-4	.	.
Cc1cc2oc(C(=O)Nc3c(C)n(C)n(-c4ccccc4)c3=O)c(C)c2cc1C	102	i	-1	i	0
Cc1cc(C)n2nc(NCc3ccccc3)nc2n1	97	i	0	.	.
SMILES	ABCB6 inh 2	Myeloid diff MLP	Granule exo inh	Myeloid diff CP1	GFP autofluor
O=[N+]([O-])c1ccc(N2CCN(c3cccc(Cl)c3)CC2)cn1	97	i	42	.	.
COc1ccccc1N(C(=O)c1snc(C(N)=O)c1N)C(C(=O)NCc1ccccc1)c1ccc(O)cc1 (stereo unspecified)	92	i	50	.	.
CCOc1cc(CN2CCCC(N3CCN(c4ccc(F)cc4)CC3)C2)ccc1OC (stereo unspecified)	99	i	46	.	.
Cc1noc(C)c1S(=O)(=O)Nc1ccc2c(c1)C(=O)N([C@H](C)CO)C[C@H](C)[C@@H](CN(C)C(=O)CCCN(C)C)OCCCC[C@@H](C)O2	101	i	-2	i	0
C[C@@H]1CN([C@H](C)CO)C(=O)CCCn2cc(nn2)CO[C@H]1CN(C)C(=O)Nc1cccc(C(F)(F)F)c1	101	i	-2	.	.
CCOC(=O)Nc1ccc2c(c1)N(C(=O)CN)c1ccccc1CC2	97	i	0	.	.
CC(=O)Nc1cc(-c2cccc(NS(C)(=O)=O)c2)cn2c(-c3cccc(C(F)(F)F)c3)cnc12	101	i	5	.	.
Cc1ccccc1CN1CC2=C(CCN(Cc3ccccc3)C2=O)N2CCN=C12	98	?	-9	.	.
O=c1[nH]c(SCc2nc3c(cnn3-c3ccccc3)c(=O)[nH]2)nc2ccccc12	100	+	0	i	3
Cc1ccc(NC(=O)c2ccc(NCCCN3CCC(C)CC3)c([N+](=O)[O-])c2)cc1F	86	i	68*	i	0
CCC(=O)NC(=S)Nc1ccc(NC(=O)c2cccc([N+](=O)[O-])c2C)cc1	98	i	-6	.	.
COCCNC(=O)C1(C)CCCN(C(=O)c2cc(C)oc2C)C1 (stereo unspecified)	95	i	-6	.	.
CC(=O)N1CCc2cc(S(=O)(=O)NCCC(=O)Nc3ccc4c(c3)OCCO4)ccc21	103	i	-5	i	0
COc1ccc(-c2cnc(C(O)c3ccc(CN4CCCCC4)cc3)[nH]2)cc1 (stereo unspecified)	102	i	2	.	.
CCCc1c(-c2ccc(F)cc2)ncn1CCc1ccccc1OC	117	i	10	.	.
Cc1ccc2c(c1)CCCN2CC(=O)N(C)c1c(N)n(Cc2ccccc2)c(=O)[nH]c1=O	103	i	3	i	2
Cc1nc(-c2ccc(NC(=O)c3ccco3)cc2)cs1	101	i	8	.	.
Cc1nnc(N/N=C/c2ccc(-c3ccc(Br)cc3)o2)n1N	103	i	1	.	.
COc1cccc(CNC(=O)CSc2nnc3c(n2)[nH]c2ccc(C)cc23)c1	104	i	-13	.	.
CC1(C)CC(NC(=O)C2CCN(S(=O)(=O)c3ccc(Cl)c(C(F)(F)F)c3)CC2)CC(C)(C)N1	95	i	6	.	.
COc1ccc(CCNS(=O)(=O)c2cccc(S(=O)(=O)N3CCCC3)c2)cc1OC	99	i	1	.	.
O=C(NCCCCNC(=O)c1ccc(Cl)s1)c1ccc(Cl)s1	91	i	-3	.	.
NC(=O)C[n+]1cccc2ccccc21	102	i	0	.	.
Cc1ccccc1CN1CCC(CNC(=O)C2CCCN(c3ncnc4c3nc3n4CCCCC3)C2)CC1 (stereo unspecified)	98	i	-19	.	.
COc1cc(OC)c2c(-c3ccccc3)cc(=O)oc2c1C(CCN1CCCCC1)c1ccc2c(c1)OCO2 (stereo unspecified)	92	i	-2	.	.
CC12CCC(C(=O)OC3CCCCC3)(OC1=O)C2(C)C (stereo unspecified)	100	i	15	.	.
C=CCn1c(C)cc(-c2csc(NCC)n2)c1C	135	+	2	i	0
Cc1cc(C)nc(/N=C(\N)Nc2ccccc2-c2ccccc2)n1	96	+	0	i	0
COCCN(C(=O)CSc1nc2ccccc2s1)c1c(N)n(Cc2ccccc2)c(=O)[nH]c1=O	106	+	10	i	3
O=[N+]([O-])c1ccc(Sc2nnnn2-c2ccccc2)c(Cl)c1	99	+	-1	i	0
